Reference: PubChem BioAssay AID652233 (Johns Hopkins Ion Channel Center, 2013)
Screen size: about 2,300 compounds; fewer than 10 were called active. A selection follows. Values without a mark were called inactive.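 Rule for the calls: active = yellow fluorescent protein signal ratio exceeding the buffer control mean by over 5 SD of those controls; inactive = the rest.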

Experiment: nonspecific effects on YFP-HEK293 ionomycin response – cell-based, parental YFP-HEK293, YFP quench, counter-screen for TMEM16A inhibitor project (AID 652233);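 note: ratio is mean of duplicate wells from kinetic YFP trace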
Conditions: parental YFP-HEK293, iodide YFP quench, at 10 µM

Q: With `Cc1nc2ccccc2cc1OCc1ccc(F)cc1` as the molecule, how does the YFP ratio F(max-min)/F0 read?
A: The YFP ratio F(max-min)/F0 was -0.66.

Q: With `CCCCNC(=O)CSc1nc2n[nH]c(C)c2c(=N)n1-c1cccc(Cl)c1C` as the molecule, how does the YFP ratio F(max-min)/F0 read?
A: The YFP ratio F(max-min)/F0 was -0.786.

Q: With `c1ccc(-c2nnc(SCc3nc4ccccc4[nH]3)o2)cc1` as the molecule, how does the YFP ratio F(max-min)/F0 read?
A: Its YFP ratio F(max-min)/F0 is -1.02.

Q: With `COc1ccc(OCC(=O)NCCc2ccc(S(N)(=O)=O)cc2)cc1` as the molecule, how does the YFP ratio F(max-min)/F0 read?
A: The YFP ratio F(max-min)/F0 was -0.874.

Q: Which YFP ratio F(max-min)/F0 does the source give for `COc1ccc(S(=O)(=O)NCCCCOc2ccc(Cl)cc2)cc1` here?
A: The YFP ratio F(max-min)/F0 was -1.14.

Q: For `O=C(CNCCC1=CCCCC1)Nc1ccccc1N1CCCCCC1`, which YFP ratio F(max-min)/F0 is on record?
A: The YFP ratio F(max-min)/F0 was -1.09.

Q: For `CN(c1cccc(NC(=O)c2ccc(CN3CCc4ccccc4C3)cc2)c1)S(C)(=O)=O`, which YFP ratio F(max-min)/F0 is on record?
A: The YFP ratio F(max-min)/F0 was -0.916.

Q: With `Cc1ccc(-n2ncc3c(N4CCN(c5ccc(F)cc5)CC4)ncnc32)c(C)c1` as the molecule, how does the YFP ratio F(max-min)/F0 read?
A: Its YFP ratio F(max-min)/F0 is -0.733.

Q: For `CCCCCc1ccc(-c2ccc(C(=O)O)cc2)nc1`, which YFP ratio F(max-min)/F0 is on record?
A: The YFP ratio F(max-min)/F0 was -0.857.

Q: Which YFP ratio F(max-min)/F0 does the source give for `O=C(Nc1cccc(S(=O)(=O)Nc2ccc(Cl)cc2)c1)c1ccc2c(c1)OCCO2` here?
A: Its YFP ratio F(max-min)/F0 is -1.08.

Q: Which YFP ratio F(max-min)/F0 does the source give for `S=C(NCc1ccc(Cl)cc1)NC12CC3CC(CC(C3)C1)C2` here?
A: The YFP ratio F(max-min)/F0 was -1.22.

Q: For `Cc1nc(C)c(-c2csc(NCCc3ccccc3)n2)s1`, which YFP ratio F(max-min)/F0 is on record?
A: The YFP ratio F(max-min)/F0 was -0.901.

Q: Which YFP ratio F(max-min)/F0 does the source give for `Cc1cc(C)cc(NS(=O)(=O)c2ccc(Oc3ncc(C(F)(F)F)cc3Cl)cc2)c1` here?
A: The YFP ratio F(max-min)/F0 was -0.961.

Q: Which YFP ratio F(max-min)/F0 does the source give for `N#Cc1nc(COc2ccc(-c3ccccc3)cc2)oc1NCc1cccnc1` here?
A: The YFP ratio F(max-min)/F0 was -0.991.

Q: With `Cn1c(=O)n(C)c2cc(S(=O)(=O)N3CCCc4ccccc43)ccc21` as the molecule, how does the YFP ratio F(max-min)/F0 read?
A: Its YFP ratio F(max-min)/F0 is -1.35.

Q: With `COc1ccc(CNc2nnnn2C)cc1` as the molecule, how does the YFP ratio F(max-min)/F0 read?
A: The YFP ratio F(max-min)/F0 was -0.894.

Q: With `O=C1c2ccccc2C(Nc2ccc3c(c2)OCCO3)N1Cc1ccco1` (centres undefined) as the molecule, how does the YFP ratio F(max-min)/F0 read?
A: Its YFP ratio F(max-min)/F0 is -0.965.

Q: With `O=C(COC(=O)CCc1c[nH]c(=O)[nH]1)Nc1ccccc1Cl` as the molecule, how does the YFP ratio F(max-min)/F0 read?
A: The YFP ratio F(max-min)/F0 was -0.772.

Q: With `N#CC1=C(SCc2ccccc2)NC(=O)C(C#N)C12CCCC2` (centres undefined) as the molecule, how does the YFP ratio F(max-min)/F0 read?
A: Its YFP ratio F(max-min)/F0 is -0.894.

Q: For `O=C(COc1ccccc1)NCc1ccc2c(c1)OCO2`, which YFP ratio F(max-min)/F0 is on record?
A: Its YFP ratio F(max-min)/F0 is -1.01.

Q: With `S=C(NCc1cccs1)Nc1ccc(Cl)cc1` as the molecule, how does the YFP ratio F(max-min)/F0 read?
A: Its YFP ratio F(max-min)/F0 is -1.2.

Q: With `Cc1ccc(C)c(N2CCN(S(=O)(=O)c3ccc4c(c3)oc(=O)n4C)CC2)c1` as the molecule, how does the YFP ratio F(max-min)/F0 read?
A: Its YFP ratio F(max-min)/F0 is -1.24.

Q: With `Cc1cc(C=O)c(C)n1-c1ccc(NC2CCCCC2)c([N+](=O)[O-])c1` as the molecule, how does the YFP ratio F(max-min)/F0 read?
A: Its YFP ratio F(max-min)/F0 is -0.94.

Q: With `CC(=O)c1c(C)[nH]c(C(=O)COC(=O)c2cccc(S(=O)(=O)N(C)c3ccccc3)c2)c1C` as the molecule, how does the YFP ratio F(max-min)/F0 read?
A: Its YFP ratio F(max-min)/F0 is -1.08.

Q: Which YFP ratio F(max-min)/F0 does the source give for `O=C(Nc1nc(-c2ccc3c(c2)OCO3)cs1)c1ccncc1` here?
A: Its YFP ratio F(max-min)/F0 is -0.891.

Q: With `CC(NC(=O)c1ccco1)C(=O)Nc1nc(-c2ccccn2)cs1` (centres undefined) as the molecule, how does the YFP ratio F(max-min)/F0 read?
A: Its YFP ratio F(max-min)/F0 is -1.13.

Q: For `Cc1ccc(N2C(=O)S/C(=C/c3cn(C)c4ccccc34)C2=O)cc1`, which YFP ratio F(max-min)/F0 is on record?
A: Its YFP ratio F(max-min)/F0 is -0.76.

Q: With `COc1ccc(CN(C)C(=O)CC(c2ccccc2)c2ccccc2)cc1` as the molecule, how does the YFP ratio F(max-min)/F0 read?
A: The YFP ratio F(max-min)/F0 was -1.04.

Q: For `CCOC(=O)N1CCN(C(=O)c2ccc3c(c2)N(Cc2ccc(C)cc2)CCS3)CC1`, which YFP ratio F(max-min)/F0 is on record?
A: The YFP ratio F(max-min)/F0 was -1.18.

Q: Which YFP ratio F(max-min)/F0 does the source give for `Cc1noc(C)c1COC(=O)c1cc2ccccc2cc1O` here?
A: The YFP ratio F(max-min)/F0 was -0.996.

Q: With `COc1ccc2[nH]cc(/C=C(/C#N)S(=O)(=O)c3ccccc3)c2c1` as the molecule, how does the YFP ratio F(max-min)/F0 read?
A: The YFP ratio F(max-min)/F0 was -1.14.

Q: Which YFP ratio F(max-min)/F0 does the source give for `O=C(N/N=C/c1cc(Cl)cc([N+](=O)[O-])c1O)C(O)(c1ccccc1)c1ccccc1` here?
A: The YFP ratio F(max-min)/F0 was -0.984.

Q: With `Cc1ccc2c(c1)N(S(=O)(=O)c1cc(-c3cc(C)no3)ccc1C)CCO2` as the molecule, how does the YFP ratio F(max-min)/F0 read?
A: Its YFP ratio F(max-min)/F0 is -0.714.

Q: For `COc1ccc(CCC(=O)c2ccc(OC)cc2)cc1`, which YFP ratio F(max-min)/F0 is on record?
A: Its YFP ratio F(max-min)/F0 is -1.35.

Q: With `Cc1ccc(-c2noc(CSc3nnnn3-c3ccccc3)n2)cc1` as the molecule, how does the YFP ratio F(max-min)/F0 read?
A: Its YFP ratio F(max-min)/F0 is -0.963.

Q: With `CC(C)(C)C(=O)/C(C#N)=C/c1ccc(O)cc1` as the molecule, how does the YFP ratio F(max-min)/F0 read?
A: The YFP ratio F(max-min)/F0 was -1.08.

Q: With `COC(=O)c1ccc(COC(=O)c2c(C)nn(Cc3ccccc3Cl)c2Cl)o1` as the molecule, how does the YFP ratio F(max-min)/F0 read?
A: The YFP ratio F(max-min)/F0 was -1.29.

Q: With `CC1=NN(c2cccc(Cl)c2)C(=O)C12CC(C)=C(C)CS2` (centres undefined) as the molecule, how does the YFP ratio F(max-min)/F0 read?
A: The YFP ratio F(max-min)/F0 was -1.3.

Q: With `CCOC(=O)c1cccc(NC(=O)CCn2nnc3ccccc32)c1` as the molecule, how does the YFP ratio F(max-min)/F0 read?
A: The YFP ratio F(max-min)/F0 was -1.02.

Q: With `C=C(C)Cn1c(C)cc(C)c(S(=O)(=O)c2ccccc2C)c1=O` as the molecule, how does the YFP ratio F(max-min)/F0 read?
A: Its YFP ratio F(max-min)/F0 is -0.995.

Q: For `Cc1nc2c(C(=O)NCc3ccc4c(c3)OCO4)c[nH]n2c(=O)c1Cc1ccccc1F`, which YFP ratio F(max-min)/F0 is on record?
A: Its YFP ratio F(max-min)/F0 is -1.21.

Q: With `COC(=O)c1ccc(NC(=O)c2ccccc2NS(=O)(=O)c2ccccc2)cc1` as the molecule, how does the YFP ratio F(max-min)/F0 read?
A: The YFP ratio F(max-min)/F0 was -0.979.

Q: For `O=C(NC(=S)Nc1ccccc1C(=O)O)c1ccc(-c2ccc(Br)cc2)o1`, which YFP ratio F(max-min)/F0 is on record?
A: The YFP ratio F(max-min)/F0 was -1.06.

Q: For `CN1c2ccc(C=O)c3c(C=O)ccc(c23)N(C)C1(C)C`, which YFP ratio F(max-min)/F0 is on record?
A: The YFP ratio F(max-min)/F0 was -1.

Q: Which YFP ratio F(max-min)/F0 does the source give for `Cc1ccccc1-n1nnnc1SCCCC(=O)c1ccc(F)cc1` here?
A: Its YFP ratio F(max-min)/F0 is -1.2.

Q: For `Cc1ccc(F)cc1NC(=O)Cc1nn(C)c(=O)c2ccccc12`, which YFP ratio F(max-min)/F0 is on record?
A: Its YFP ratio F(max-min)/F0 is -1.06.

Q: Which YFP ratio F(max-min)/F0 does the source give for `CC(C)CNC(=S)NNC(=O)c1nn(C)cc1Cl` here?
A: Its YFP ratio F(max-min)/F0 is -0.979.

Q: With `Cc1ccc(-n2[nH]c(C)c(/C=N/N3C(=O)c4cccc5cccc(c45)C3=O)c2=O)cc1` as the molecule, how does the YFP ratio F(max-min)/F0 read?
A: The YFP ratio F(max-min)/F0 was -0.991.

Q: For `Cc1nc(SCC(=O)N2CCc3ccccc3C2)c2c(C)c(C)sc2n1`, which YFP ratio F(max-min)/F0 is on record?
A: The YFP ratio F(max-min)/F0 was -1.07.

Q: With `CSc1nsc(NC(=O)Nc2ccccc2)n1` as the molecule, how does the YFP ratio F(max-min)/F0 read?
A: Its YFP ratio F(max-min)/F0 is -0.839.

Q: For `CCOC(=O)N1CC=C2C(C#N)=C(N)C(C#N)(C#N)[C@H](c3cccs3)[C@H]2C1`, which YFP ratio F(max-min)/F0 is on record?
A: Its YFP ratio F(max-min)/F0 is -1.01.

Q: For `CCC(=O)Nc1ccc2nc(C)n(Cc3ccccc3Cl)c(=O)c2c1`, which YFP ratio F(max-min)/F0 is on record?
A: The YFP ratio F(max-min)/F0 was -1.04.

Q: Which YFP ratio F(max-min)/F0 does the source give for `Cc1cccc(N=Nc2c(O)[nH]c3ccc(F)cc23)c1` here?
A: Its YFP ratio F(max-min)/F0 is -0.957.

Q: For `COc1cccc(CNS(=O)(=O)c2ccc3c(c2)CC(C)N3C(=O)C2CCC2)c1` (centres undefined), which YFP ratio F(max-min)/F0 is on record?
A: Its YFP ratio F(max-min)/F0 is -1.01.

Q: Which YFP ratio F(max-min)/F0 does the source give for `C=CCn1c(SCC(=O)Nc2nc3ccccc3s2)nnc1-c1ccccc1O` here?
A: Its YFP ratio F(max-min)/F0 is -1.05.

Q: Which YFP ratio F(max-min)/F0 does the source give for `Fc1ccc(CSc2nnc(-c3cc4c(s3)-c3ccccc3CC4)o2)cc1` here?
A: Its YFP ratio F(max-min)/F0 is -0.984.

Q: Which YFP ratio F(max-min)/F0 does the source give for `O=C(CSCc1ccc(Cl)cc1)N1CCN(Cc2ccc3c(c2)OCO3)CC1` here?
A: The YFP ratio F(max-min)/F0 was -1.19.

Q: Which YFP ratio F(max-min)/F0 does the source give for `CSc1cccc(NC(=S)N(C(C)C)C(C)c2ccccn2)c1` (centres undefined) here?
A: Its YFP ratio F(max-min)/F0 is -0.907.

Q: For `CCCCn1ccnc1C(=O)c1cccc(S(=O)(=O)N2c3ccccc3CC2C)c1` (centres undefined), which YFP ratio F(max-min)/F0 is on record?
A: Its YFP ratio F(max-min)/F0 is -1.39.
